About 83,000 compounds went through this panel and 20% of them were active in at least one assay; those are over-represented in the sample as a whole.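 Assay: single dose, 48 h. Readout: percent growth (0 = no net growth; negative = cell death). Active: <10.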 Unmarked numbers belong to inactive results. Activity calls are given as the source filed them.
These molecules were tested on SW-620 colon (assay: NCI-60 one-dose screen, 48 h (100 = growth as untreated, 0 = no growth, -100 = all killed)). Conditions: 10 µM unless noted.
Method: Growth inhibition of the SW-620 human tumor cell line is measured as a screen for anti-cancer activity. Cells are grown in 96 well plates and exposed to the test compound for 48 hours. Compounds are tested at a single concentration, which is 10^-5 M for most compounds. The reported endpoint is percent growth (GI% or GIPRCNT), where numbers from 0 - 100% represent growth inhibition, and numbers from -100% - 0 represent cell death. For example, a value of 40 represents 60% growth inhibition. A value of 0 means no net growth occurred over the course of the experiment. A value of -40 indicates 40% of cells at the beginning of the experiment died by the end of the experiment. A value of -100 means all cells are dead at the end of the experiment.
NCI-60 Human Tumor Cell Lines Screen was performed using the standard one-dose NCI protocol, which is described in more detail at https://dtp.cancer.gov/discovery_development/nci-60/default.htm.
Compounds with GIPRCNT values below 10 were considered active. Activity score was based on GIPRCNT using the following formula: […]
Score is 0 for GIPRCNT values of 100 or above, 50 for GIPRCNT values of 0, and 100 for GIPRCNT values of -100.

Row | SMILES | growth
1 | COc1ccc(C2CC(c3ccc(Nc4nc(Nc5ccccc5)nc(Nc5ccccc5)n4)cc3)=NN2C(C)=O)cc1 (stereo not given) | 104%
2 | O=C1/C(=C/c2ccccc2O)CC/C1=C\c1ccccc1O | 55.1%
3 | CS(=O)(=O)Nc1cc(-c2ccc3ncnc(Nc4ccc5c(cnn5Cc5cccc(F)c5)c4)c3c2)cnc1Cl | 18.4%
4 | CSc1nc(N)c(NS(=O)(=O)c2ccc(C(C)=O)cc2)c(=O)[nH]1 | 102%
5 | CS(=O)(=O)Nc1cc(-c2ccc3ncnc(Nc4ccc5c(cnn5Cc5ccc(F)cc5)c4)c3c2)cnc1Cl | 43.1%
6 | NNc1nc(-c2cccnc2)nc2c1sc(=S)n2-c1ccccc1 | 102%
7 | CC(O)(c1ccccc1)C(c1ccccc1)C1CCCCN1 (stereo not given) | 103%
8 | CCCCCC(/C=N\NC(=S)N/N=C/C(=C/c1ccccc1)CCCCC)=C\c1ccccc1 | 81.2%
9 | O=C(Nc1nc2cc(C(=O)N3CCN(C(c4ccccc4)c4ccccc4)CC3)ccc2o1)c1ccc(NC2CCCCC2)c([N+](=O)[O-])c1 | 44.3%
10 | O=C(/C=C/c1ccccc1)Nc1ncc(Cc2ccccc2Cl)s1 | 31.4%
11 | Cc1ccc(-c2nc(N3CCCNCC3)c3oc(-c4ccccc4)nc3n2)cc1 | -73.3% (active)
12 | Cn1c(=O)c2nc(/C=C/c3ccccc3)c(=O)[nH]c2n(C)c1=S | 98.9%
13 | COc1ccc(CN2c3ccccc3Sc3ccccc32)cc1F | 23.8%
14 | COc1ccc(-c2nc3c(ncc4ccc(=O)[nH]c43)s2)cc1 | 66.5%
15 | Cn1cc(-c2csc(-c3cn(C(=O)OC(C)(C)C)c4ccc(Br)cc34)n2)c2ccnc(Cl)c21 | 75.8%
16 | O=C(CSc1nc2ccc([N+](=O)[O-])cc2[nH]1)Nc1ccc([N+](=O)[O-])cc1 | 31.9%
17 | CCOC(=O)NC(C)C | 111%
18 | Cn1ccnc1C(=O)/C=C/c1ccc(C(=O)Nc2ccc(Cl)cc2)cc1 | -46.8% (active)
19 | Cc1ccc(-c2nc(N3CCCNCC3)c3oc(-c4ccc(C)cc4)nc3n2)cc1 | -49.7% (active)
20 | C=CCN=c1sc2c(n1NC(=O)c1cc3ccc1CCc1ccc(cc1)CC3)C(=O)c1ccccc1C2=O | -59.7% (active)

Row | SMILES | growth
21 | CCN(CC)CCn1c2ccc(O)cc2c2sc3cc(O)ccc3c(=O)c21 | 15.5%
22 | Cc1ccccc1/C=C/C(=O)c1cccc(OCCCCOc2cccc(C(=O)/C=C/c3ccccc3C)c2)c1 | 94.6%
23 | CC(C)(Sc1cc(C(C)(C)C)c(OC(=O)CCCC(=O)O)c(C(C)(C)C)c1)Sc1cc(C(C)(C)C)c(OC(=O)CCCC(=O)O)c(C(C)(C)C)c1 | 41.4%
24 | CC(C)c1ccc(-n2c(=S)[nH]c3sc4cc(O)ccc4c3c2=O)cc1 | 96.9%
25 | O=C(Nc1nc(-c2ccc(Cl)cc2)nc2c1sc(=S)n2-c1ccccc1)C(F)(F)F | 34.3%
26 | CCN1C(=S)N(c2ccccc2)C2C1NN=c1s/c(=C3\C(=O)N(C(C)C)c4ccccc43)c(=O)n12 (stereo not given) | 75.6%
27 | C#CCOc1cccc(Nc2ncnc3ccc(NC(=O)C=C)cc23)c1 | 55.9%
28 | CCOC(=O)c1cc2c(n1Cc1cc(OC)c(OC)c(OC)c1)-c1nc(N)sc1CCC2 | 43.4%
29 | CN1CCc2nc3sc(C(N)=O)c(N)c3c(-c3cccs3)c2C1 | 35%
30 | Cn1cc(-c2csc(-c3c[nH]c4ccccc34)n2)c2cnccc21 | -48% (active)
31 | Cn1cc(C(=O)c2nc(-c3c[nH]c4ccccc34)no2)c2cc(F)ccc21 | 23.2%
32 | O=S(=O)(NCCCNc1nccc(-c2c(-c3ccc(F)c(O)c3)nc3occn23)n1)c1ccc(Cl)cc1 | 97.8%
33 | O=C1/C(=C/c2ccc([N+](=O)[O-])cc2)COc2ccc(O)cc21 | -11.7% (active)
34 | COc1ccc(OC)c(-c2nc(SCC(=O)c3ccc(C#N)cc3)[nH]c(=O)c2C#N)c1 | 98.6%
35 | COc1cc2c(c(OC)c1OC)CCC(c1cccc(NC(=O)c3ccc(Br)cc3)c1)O2 (stereo not given) | 91.5%
36 | O=C(c1ccncc1)N1N=C(c2ccc(Cl)cc2)C[C@H]1c1cn(-c2ccccc2)nc1-c1ccccc1 | 101%
37 | Cn1c(I)c(C#CCO[Si](C)(C)C(C)(C)C)c(=O)[nH]c1=O | 11.4%
38 | CC1CN(S(=O)(=O)c2oc(-c3ccc(Cl)cc3)nc2C#N)CC(C)O1 (stereo not given) | -66.1% (active)
39 | O=C(O)CCCN1C(=O)/C(=C/c2cn(-c3ccccc3)nc2-c2ccc([N+](=O)[O-])cc2)SC1=S | 65.7%
40 | Ic1ccc(OCCCCn2ccnc2)cc1 | 58.1%

From PubChem BioAssay (NCI)
